Source: the supplement of paper PMC10849652
The full data set covers some 7,900 targets. This sample favours those with a hit. About 0.6% of all pairs of compound and target were hits.

What follows are targets tested with C1CN(CCC1(CC2=CC=C(C=C2)Cl)N)C3=NC=NC4=C3C=CN4 (assay: log2 fold change, soluble protein after heating vs DMSO (PISA); higher = thermal stabilisation; K562 cells, 10 uM, 30 min; active = over 0.2 and 3.5 SD of the protein, either way, in both replicates (recomputed)).
In short: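 Quantification of soluble protein used TMTpro 16plex LC-MS/MS, with channel sums equalised. Samples were the supernatant after 21,000xg for 90 min of pooled aliquots from K562 cells (2×10^6 cells/mL) treated with 10 μM compound for 30 min, heated for 3 min over 48°C-58°C, and extracted in PBS with 0.5% NP-40 at 4°C. Values, from duplicates, describe thermal stability against control samples on a log2 fold-change scale.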

UniProt Q8TC07, sequence (Q8TC07 whole entry, looked up): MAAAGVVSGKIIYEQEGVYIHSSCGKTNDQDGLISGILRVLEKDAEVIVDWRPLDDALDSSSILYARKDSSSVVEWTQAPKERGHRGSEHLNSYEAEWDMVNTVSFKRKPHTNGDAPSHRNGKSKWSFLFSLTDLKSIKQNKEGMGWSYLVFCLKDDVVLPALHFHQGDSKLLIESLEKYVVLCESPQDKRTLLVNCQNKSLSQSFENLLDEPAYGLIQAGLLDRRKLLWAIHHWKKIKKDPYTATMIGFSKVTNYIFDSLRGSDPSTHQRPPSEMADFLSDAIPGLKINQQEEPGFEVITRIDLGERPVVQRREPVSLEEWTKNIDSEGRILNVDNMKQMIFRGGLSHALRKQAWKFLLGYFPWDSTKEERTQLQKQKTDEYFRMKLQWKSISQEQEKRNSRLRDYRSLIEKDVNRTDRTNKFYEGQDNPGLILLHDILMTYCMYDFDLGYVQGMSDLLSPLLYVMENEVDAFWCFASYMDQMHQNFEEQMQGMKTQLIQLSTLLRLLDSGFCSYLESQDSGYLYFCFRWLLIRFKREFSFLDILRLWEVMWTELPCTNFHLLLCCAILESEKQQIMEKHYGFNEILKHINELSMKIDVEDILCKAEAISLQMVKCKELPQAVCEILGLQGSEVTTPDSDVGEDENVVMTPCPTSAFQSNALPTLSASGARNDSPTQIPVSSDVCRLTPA
UniProt Q15005, sequence (Q15005 whole entry, looked up): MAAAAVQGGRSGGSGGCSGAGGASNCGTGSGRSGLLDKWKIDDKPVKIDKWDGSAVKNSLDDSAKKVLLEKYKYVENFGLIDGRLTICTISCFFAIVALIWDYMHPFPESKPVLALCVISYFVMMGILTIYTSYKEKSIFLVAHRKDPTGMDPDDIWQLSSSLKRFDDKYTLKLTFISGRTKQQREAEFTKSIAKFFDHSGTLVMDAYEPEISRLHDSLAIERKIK
UniProt Q92544, sequence (Q92544 whole entry, looked up): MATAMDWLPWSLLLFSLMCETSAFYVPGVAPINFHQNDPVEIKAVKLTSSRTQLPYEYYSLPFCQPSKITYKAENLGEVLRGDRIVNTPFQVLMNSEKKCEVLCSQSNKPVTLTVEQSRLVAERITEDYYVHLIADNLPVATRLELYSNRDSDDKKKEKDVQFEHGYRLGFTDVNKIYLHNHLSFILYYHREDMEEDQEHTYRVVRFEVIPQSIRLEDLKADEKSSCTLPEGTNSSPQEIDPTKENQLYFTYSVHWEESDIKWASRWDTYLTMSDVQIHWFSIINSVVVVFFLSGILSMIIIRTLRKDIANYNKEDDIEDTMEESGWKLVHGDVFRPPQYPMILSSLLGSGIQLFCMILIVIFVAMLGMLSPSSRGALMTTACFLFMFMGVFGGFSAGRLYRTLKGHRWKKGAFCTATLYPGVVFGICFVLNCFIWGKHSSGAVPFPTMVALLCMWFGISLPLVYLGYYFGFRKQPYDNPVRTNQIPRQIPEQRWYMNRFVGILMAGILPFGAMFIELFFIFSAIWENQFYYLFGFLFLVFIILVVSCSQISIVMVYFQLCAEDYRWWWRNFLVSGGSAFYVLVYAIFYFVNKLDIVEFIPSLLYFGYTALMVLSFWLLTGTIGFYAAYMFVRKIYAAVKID
UniProt O00506, sequence (O00506 whole entry, looked up): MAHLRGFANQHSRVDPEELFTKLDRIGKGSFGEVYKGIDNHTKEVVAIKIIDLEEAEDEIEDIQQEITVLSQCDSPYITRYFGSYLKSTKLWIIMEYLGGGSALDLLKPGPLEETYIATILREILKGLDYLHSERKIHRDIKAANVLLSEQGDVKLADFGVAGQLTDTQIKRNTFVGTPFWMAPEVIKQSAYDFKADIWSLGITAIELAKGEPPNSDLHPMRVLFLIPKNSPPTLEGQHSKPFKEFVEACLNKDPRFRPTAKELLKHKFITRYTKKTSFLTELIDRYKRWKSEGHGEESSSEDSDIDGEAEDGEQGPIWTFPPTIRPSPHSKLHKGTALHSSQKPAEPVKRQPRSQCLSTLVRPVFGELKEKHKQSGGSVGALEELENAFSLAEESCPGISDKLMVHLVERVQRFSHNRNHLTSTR
UniProt Q9Y5L4, sequence (Q9Y5L4 whole entry, looked up): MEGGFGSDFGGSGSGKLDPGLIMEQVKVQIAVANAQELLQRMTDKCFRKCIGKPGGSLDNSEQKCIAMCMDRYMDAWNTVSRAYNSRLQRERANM
UniProt Q02447, sequence (Q02447 whole entry, looked up): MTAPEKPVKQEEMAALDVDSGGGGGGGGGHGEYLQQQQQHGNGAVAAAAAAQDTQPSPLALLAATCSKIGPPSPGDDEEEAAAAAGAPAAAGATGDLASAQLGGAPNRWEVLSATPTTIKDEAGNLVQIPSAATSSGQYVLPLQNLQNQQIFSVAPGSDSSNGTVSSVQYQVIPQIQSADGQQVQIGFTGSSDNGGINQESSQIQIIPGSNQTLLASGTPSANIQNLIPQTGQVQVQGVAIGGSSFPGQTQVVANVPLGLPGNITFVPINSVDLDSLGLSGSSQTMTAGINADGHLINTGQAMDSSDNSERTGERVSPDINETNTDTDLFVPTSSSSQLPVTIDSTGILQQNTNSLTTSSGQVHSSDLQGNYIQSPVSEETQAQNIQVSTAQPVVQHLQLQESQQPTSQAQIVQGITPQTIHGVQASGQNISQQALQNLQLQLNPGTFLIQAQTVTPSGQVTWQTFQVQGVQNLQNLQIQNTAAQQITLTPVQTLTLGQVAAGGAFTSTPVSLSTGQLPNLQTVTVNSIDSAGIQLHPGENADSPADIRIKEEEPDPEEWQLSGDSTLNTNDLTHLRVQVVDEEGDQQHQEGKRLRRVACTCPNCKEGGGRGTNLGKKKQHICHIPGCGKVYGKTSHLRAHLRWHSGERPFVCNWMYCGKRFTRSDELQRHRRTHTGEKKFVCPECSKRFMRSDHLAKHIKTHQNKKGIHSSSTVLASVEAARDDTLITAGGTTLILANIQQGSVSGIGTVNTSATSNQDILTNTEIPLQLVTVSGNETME
UniProt Q9BTW9, sequence (Q9BTW9 whole entry, looked up): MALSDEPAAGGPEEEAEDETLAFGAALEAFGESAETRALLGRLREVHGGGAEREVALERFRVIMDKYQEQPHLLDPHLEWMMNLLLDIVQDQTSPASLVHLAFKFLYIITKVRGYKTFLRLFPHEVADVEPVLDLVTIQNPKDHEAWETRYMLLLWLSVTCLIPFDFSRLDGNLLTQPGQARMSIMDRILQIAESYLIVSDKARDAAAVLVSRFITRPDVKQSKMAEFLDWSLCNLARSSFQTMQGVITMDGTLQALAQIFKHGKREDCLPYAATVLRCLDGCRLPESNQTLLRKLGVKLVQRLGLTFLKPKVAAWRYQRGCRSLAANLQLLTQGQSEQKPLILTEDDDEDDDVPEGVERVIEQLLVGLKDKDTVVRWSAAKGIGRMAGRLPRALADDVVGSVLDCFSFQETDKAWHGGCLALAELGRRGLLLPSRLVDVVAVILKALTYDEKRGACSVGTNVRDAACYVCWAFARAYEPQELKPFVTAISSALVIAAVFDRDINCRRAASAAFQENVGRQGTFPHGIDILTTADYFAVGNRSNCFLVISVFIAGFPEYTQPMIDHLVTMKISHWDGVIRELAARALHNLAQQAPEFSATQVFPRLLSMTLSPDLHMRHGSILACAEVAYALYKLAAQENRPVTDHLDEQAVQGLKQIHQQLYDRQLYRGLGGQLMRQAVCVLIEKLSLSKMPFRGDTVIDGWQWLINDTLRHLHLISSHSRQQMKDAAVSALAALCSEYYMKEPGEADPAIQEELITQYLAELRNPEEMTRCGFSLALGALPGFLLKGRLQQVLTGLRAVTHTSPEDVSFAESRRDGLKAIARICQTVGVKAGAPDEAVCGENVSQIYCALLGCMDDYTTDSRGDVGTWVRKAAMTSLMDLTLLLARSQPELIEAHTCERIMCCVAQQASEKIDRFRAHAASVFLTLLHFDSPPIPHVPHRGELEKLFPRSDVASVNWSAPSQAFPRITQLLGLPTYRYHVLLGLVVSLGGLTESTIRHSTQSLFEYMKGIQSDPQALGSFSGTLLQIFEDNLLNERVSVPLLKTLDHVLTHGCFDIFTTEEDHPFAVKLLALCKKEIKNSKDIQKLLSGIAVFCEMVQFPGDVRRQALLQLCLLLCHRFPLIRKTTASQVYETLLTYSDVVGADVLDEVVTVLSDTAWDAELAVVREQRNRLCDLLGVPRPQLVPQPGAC
UniProt Q8WUH2, sequence (Q8WUH2 whole entry, looked up): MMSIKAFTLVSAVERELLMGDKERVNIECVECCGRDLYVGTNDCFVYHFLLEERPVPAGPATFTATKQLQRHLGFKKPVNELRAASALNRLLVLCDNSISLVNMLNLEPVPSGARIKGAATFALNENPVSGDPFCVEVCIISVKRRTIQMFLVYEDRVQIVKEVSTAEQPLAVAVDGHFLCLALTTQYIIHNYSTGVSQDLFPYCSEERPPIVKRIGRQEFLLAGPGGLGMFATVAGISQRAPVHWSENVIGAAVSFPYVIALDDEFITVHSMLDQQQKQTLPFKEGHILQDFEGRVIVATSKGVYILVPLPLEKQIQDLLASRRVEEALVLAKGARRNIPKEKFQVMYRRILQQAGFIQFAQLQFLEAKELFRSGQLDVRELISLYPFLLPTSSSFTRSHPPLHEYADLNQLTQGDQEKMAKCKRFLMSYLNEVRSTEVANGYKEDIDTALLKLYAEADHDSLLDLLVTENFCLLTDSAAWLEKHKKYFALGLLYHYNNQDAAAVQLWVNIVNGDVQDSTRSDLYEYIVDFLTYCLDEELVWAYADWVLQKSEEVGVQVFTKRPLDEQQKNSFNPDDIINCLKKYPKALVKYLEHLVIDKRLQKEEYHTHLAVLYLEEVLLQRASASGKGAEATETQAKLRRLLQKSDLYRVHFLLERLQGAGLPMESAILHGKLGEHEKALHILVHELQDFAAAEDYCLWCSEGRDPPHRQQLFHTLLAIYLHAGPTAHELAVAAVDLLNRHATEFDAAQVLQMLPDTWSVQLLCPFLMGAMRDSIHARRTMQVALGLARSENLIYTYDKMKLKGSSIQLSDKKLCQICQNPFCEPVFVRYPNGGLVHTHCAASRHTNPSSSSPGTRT

log2 fold change, inactive:
TIMM13 (UniProt Q9Y5L4) -0.006
SLC25A38 (UniProt Q96DW6) 0.055
SMARCA5 (UniProt O60264) -0.227
TEX30 (UniProt Q5JUR7) -0.029
SMG1 (UniProt Q96Q15) 0.066
SNRPD3 (UniProt P62318) -0.012
SUPT5H (UniProt O00267) 0.011
SPAST (UniProt Q9UBP0) -0.004
TBCD (UniProt Q9BTW9) -0.021
SMAP (UniProt O00193) 0.047
SPR (UniProt P35270) 0.034
TAOK3 (UniProt Q9H2K8) 0.007
SP3 (UniProt Q02447) -0.1
STOM (UniProt P27105) -0.079
TJP1 (UniProt Q07157) -0.035
SLC30A10 (UniProt Q6XR72) 0.115
SPCS2 (UniProt Q15005) 0.001
TM9SF4 (UniProt Q92544) 0.066
STAT5B (UniProt P51692) -0.013
SRSF10 (UniProt O75494) -0.135
SNX12 isoform 1 (UniProt Q9UMY4) -0.034
TBC1D15 isoform 3 (UniProt Q8TC07) -0.048
SYMPK (UniProt Q92797) 0.04
TBC1D23 (UniProt Q9NUY8) -0.025
SMAP2 (UniProt Q8WU79) 0.038
SNX5 (UniProt Q9Y5X3) -0.009
SNX9 (UniProt Q9Y5X1) 0.028
SRPRB (UniProt Q9Y5M8) 0.017
TANGO6 (UniProt Q9C0B7) 0
TGFBRAP1 (UniProt Q8WUH2) -0.053
TANK (UniProt Q92844) 0.01
TBRG4 (UniProt Q969Z0) -0.036
TERF2IP (UniProt Q9NYB0) -0.006
STK25 (UniProt O00506) 0.011
SLC27A4 (UniProt Q6P1M0) 0.062
SMC5 (UniProt Q8IY18) 0.116
SLC30A7 (UniProt Q8NEW0) 0.132
